Experimental data as given in PubChem BioAssay AID2314 (National Center for Advancing Translational Sciences (NCATS), 2010).
Among all 300,000 compounds or so, about 37,000 (12%) were called active. The list comes from a sample in which actives are over-represented; it also holds similar structures and randomly drawn compounds. Values without a mark were called inactive. No stated cut-off is given here; in the data, active means max response mostly above about 13% (no sharp cut-off); inactive means mostly below about 14%.

Test: Cycloheximide Counterscreen for Small Molecule Inhibitors of Shiga Toxin; further: read at 38.3 µM for the half of the compounds with a filed dose; 0% is about no effect
Conditions: cell reporter, cycloheximide protein synthesis inhibition counterscreen; stronger effect = higher value

SMILES | max response
CC(C)n1c(NCc2c[nH]c3ccccc23)nc2ccccc21 | 5.28%
Cc1ccc(NC(=O)NC2CCCCC2)cc1S(=O)(=O)N1CCOCC1 | -2.12%
Cc1ccc2c(cnn2C(=O)CCC(=O)NC2CCCC2)c1 | 1.35%
CCC(=O)c1ccc(N2CCN(C(=O)c3cc([N+](=O)[O-])ccc3F)CC2)c(F)c1 | -0.539%
O=C(CSc1ccccc1)Nc1cc(Cl)ccc1Oc1ccccc1 | -2.3%
O=S(=O)(NC1CCCCC1N1CCC(O)CC1)c1ccc(Cl)cc1 (centres undefined) | -0.643%
O=C(Cn1ncc(N2CCCC2)c(Br)c1=O)c1ccc(Cl)cc1 | 21.9% (active)
COc1cc(CC(=O)Nc2nc(-c3ccc(F)c(F)c3)cs2)cc(OC)c1OC | -5.65%
CCN(CC)S(=O)(=O)c1ccc(Cl)c(C(=O)NCCN2CCOCC2)c1 | -7.58%
O=S(=O)(NC1CCCCC1N1CCCCC1)c1ccc(Cl)cc1 (centres undefined) | -6.15%
O=C1c2ccccc2C(=O)c2c1cccc2N1CCN(CCO)CC1 | 28.2% (active)
Cc1ccc(C)c(N2CCN(S(=O)(=O)c3c(C)[nH]c(C)c3C(=O)N3CCCC3)CC2)c1 | -1.94%
COc1ccc(-c2n[nH]c(C)c2-c2ccccc2OC)c(O)c1 | -4.33%
CC(=O)N(Cc1cc(=O)[nH]c2ccccc12)c1ccc(C)cc1C | -0.991%
Cn1c(SCC(=O)NC2CCCCC2)nnc1-c1cc2ccccc2o1 | 10.2%
Cc1cc(C(F)F)n2nc(C(=O)Nc3ccc(S(=O)(=O)NC45CC6CC(CC(C6)C4)C5)cc3)nc2n1 | -6.02%
CCOC(=O)C1(CCOC)CCN(Cc2cc3ccccc3s2)CC1 | -0.534%
Cc1ccc(NC(=O)C2CCN(S(=O)(=O)c3ccc4c(c3)NC(=O)CO4)CC2)cc1C | 1.16%
CCn1cc(C(=O)NCCC(=O)NCCO)c(=O)c2cc3c(cc21)OCO3 | -3.2%
COc1ccc(S(=O)(=O)N2CCSCC2)cc1 | -2.78%

SMILES | max response
Cc1cccc(-c2noc(CCC(=O)NC3CCCC3)n2)c1 | 2.28%
Cc1cccc(NC(=O)COc2ccc(Br)cc2C)n1 | 42.7% (active)
Cc1ccc(S(=O)(=O)/N=S(\C)C(C)C)cc1 (centres undefined) | -5.61%
COc1ccc(NC(=O)Nc2cccc3cccnc23)cc1 | 55.8% (active)
COc1ccc(CCNC(=O)c2ccco2)cc1 | 33% (active)
CC(C)Cc1cc(C(=O)Nc2cc(Br)ccc2O)no1 | 31.8% (active)
Oc1ccc(CNc2ccccc2O)cc1 | 35.8% (active)
CC(Oc1cc2oc(=O)c3c(c2cc1Cl)CCCC3)C(=O)NCc1ccncc1 (centres undefined) | -1.94%
CCOC(=O)N1CCN(C(=O)COCc2cc(-c3ccc4c(c3)OCO4)on2)CC1 | 9.44%
O=C(O)CCn1c(O)c(C=C2N=c3ccccc3=N2)sc1=S | -1.81%
COc1ccccc1NC(=O)C1=C(C)Nc2nc3ccccc3n2C1c1cccs1 (centres undefined) | -6.14%
COc1cc(/C=N/Nc2ccc(C)cc2)cc(Br)c1O | 7.52%
CC(C)CC(=O)c1c[nH]c(C(=O)NCc2ccccc2)c1 | -3.39%
COc1ccc2oc(=O)c(C(=O)NCc3ccccn3)cc2c1 | 30.2% (active)
O=Cc1c(NCCc2cccc(F)c2)c2ccccc2[nH]c1=O | 0.988%
O=C(NCCc1cccc(F)c1)C1CCCN(c2nc3ccccc3s2)C1 (centres undefined) | -3.33%
COc1cccc(NC(=O)c2nn(-c3ccc(OC)cc3OC)c(=O)c3ccccc23)c1 | -9.73%
Cc1ccc2c(=O)oc(N(C)C)nc2c1 | -3.11%
COc1cc(N2C(=O)CSC2=S)cc(OC)c1OC | -3.84%
CC(C)c1ccc(NC(=S)NC2CC3C=CC2C3)cc1 (centres undefined) | 51.4% (active)

SMILES | max response
CSc1ncccc1C(=O)N1CCCC(CCC(=O)NCc2ccccc2F)C1 (centres undefined) | -1.29%
CC(C)C(=O)N1CCC2(CC1)Oc1ccc(F)cc1C(=O)C21CC(c2ccccc2)=NO1 (centres undefined) | -2.77%
Cc1ccc(NN=Nc2nc3c([nH]2)c(=O)n(C)c(=O)n3C)cc1 | 11.7%
O=C(CNC(=O)c1ccccc1)NCC(=O)OCc1ccc(Cl)cc1 | -2.96%
NC(N)=Nc1nc(-c2ccccc2)c2cc(Cl)ccc2n1 | -10.2%
CCc1ccc(CNC(=O)CCc2nc(-c3cccs3)no2)cc1 | -4.69%
[2H]C(CCOS(N)(=O)=O)c1ccccc1 (centres undefined) | -0.0595%
COc1ccc2c(c1)C(=C(C#N)C#N)C(=O)N2CCc1ccccc1 | 13.7% (active)
COc1ccc(CNC(=O)C(NS(=O)(=O)c2cccc3nsnc23)C(C)C)cc1 (centres undefined) | 2.57%
COc1ccccc1NC(=O)C1CCCN(c2cc(C)nc3ncnn23)C1 (centres undefined) | -3.74%
CC(C)(C)C(=O)N(Cc1ccccc1)c1ccccn1 | 0.801%
CC(C)(C)C(=O)Nc1ccc(-c2cn3cccnc3n2)cc1 | 28.5% (active)
O=C(N/N=C/c1ccc2c(c1)OCO2)C(=O)N1CCCC1 | 46.6% (active)
COc1ccc(-c2cc(=O)oc3cc(OC(C)C(=O)Nc4ccc(CN5CCOCC5)cc4)ccc23)cc1 (centres undefined) | -4.69%
O=C1/C(=C/c2cccs2)CCc2ccccc21 | 62.8% (active)
CNC(=O)c1sc(NCc2ccccc2OC)nc1C | -3.72%
COc1ccc(C)cc1N(CC(=O)N1CCCC1)S(=O)(=O)c1ccccc1 | 9.95%
N#Cc1c(-c2ccc(F)cc2)cc(C2CC2)nc1SCC(=O)c1cccs1 | -0.655%
Brc1ccccc1CN1CCC(Cc2ccccc2)CC1 | -0.443%
